Assay results: the OligoGym collection

molecular target: CCDC56; assay: pooled miR-30 sensor sort-seq; sequence = guide strand; details: shRNA
Further: reference of the scale not given here.

| Sequence | sensor-assay potency score (higher = more potent) |
| --- | --- |
| ATCTAGGAAACGCTCCTGGGAA | -1.12 |
| TAAATAGCCAACACCAGGGCCC | 0.333 |
| TCGAGTAGAAGGTGTAACCATA | -1.07 |
| TTGCCAGAGCTCGGGCTCGGGC | -1.79 |
| ACCATAAATAGCCAACACCAGG | -2.43 |
| TCGTCTTCTAGCTCATCTAGGA | -0.614 |
| TGGGAAATCGAGTAGAAGGTGT | 0.0738 |
| TAGCTCATCTAGGAAACGCTCC | -0.33 |
| TAGAATCCAGAGGGTCACCAGC | -1.25 |
| TTGCTCGGGTGTCAGCTTCTCC | -1.07 |

molecular target: CCDC72; assay: as above; details: shRNA

| Sequence | sensor-assay potency score (higher = more potent) |
| --- | --- |
| TTATCTTCCTCGTCCATCTCCT | 0.315 |
| TTCCTCGTCCATCTCCTTGGCC | -0.547 |
| TTTGTTTCTGCTTGAAAGCCTT | -0.585 |
| TTGTTTCTGCTTGAAAGCCTTA | -0.0976 |
| TCTGCTTGAAAGCCTTATCTTC | -0.819 |
| ATCTTCCTCGTCCATCTCCTTG | -1.81 |
| TTATTCTTAAATGTACAACAGC | -0.855 |
| TCTTCCTCGTCCATCTCCTTGG | -0.456 |
| TTCAGTGGCTTCTTCTTGCCAC | 0.0626 |
| TTAAATGTACAACAGCTCCAAG | -1.04 |

molecular target: CCDC77; assay: as above; details: shRNA

| Sequence | sensor-assay potency score (higher = more potent) |
| --- | --- |
| TTTCTTCTTACACTGCACCCTA | -0.0389 |
| TAATATATTCACTTTGAGCATG | -0.91 |
| TTATCTTTTTCAAGCATCCATG | -1.19 |
| TTTGGTGCTCTCATAGAGCAGT | -0.0472 |
| TATGCTGTCCTTCACAAGCTTC | -1.33 |
| TTCTTGTCTTCTAGCTCCCTGA | -1.06 |
| TTTTTCTCTTGTACTAACTTAT | -0.944 |
| TTAATATCTGTCTTAAAGCCTT | -0.792 |
| TTTCTTGTCTTCTAGCTCCCTG | -0.0804 |
| TAGCTCTTTGATTTTGTTCTGA | 0.252 |
| TTTCGTTTGAGTCTCTAGCGCC | -0.231 |
| TTGCAAAATACCTTCTTCCTAA | -0.254 |

molecular target: CCL13; assay: as above; details: shRNA

| Sequence | sensor-assay potency score (higher = more potent) |
| --- | --- |
| TGAAGCAGCAAGTAGATGGGAC | -0.203 |
| TTACTTAACACATAGTACATTT | -1.04 |
| AAGGAGATCTTCTTACTGCTAA | -0.229 |
| TCTGAAGATGACAGCCTTCTGG | -0.807 |
| ATCTTCTTACTGCTAAATGTGA | -1.06 |
| TATAATTCTGGACCCACTTCTC | -0.771 |
| ATTCTGGACCCACTTCTCCTTT | -1.22 |
| TTTCATATAATTCTGGACCCAC | 0.0997 |
